# This is a sample that favours compounds with a hit; in the whole collection about 22% have one here.
# Pf growth 96h: P. falciparum growth inhibition at 96 hour, primary screen for plastid delayed-death inhibitors; P. falciparum luciferase reporter growth, 96 h; Potency, µM (titrated, usually from 28.7 µM), most hits filed as inhibitors; hit rate 6.9% among 320,000
#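 Plates of compound plus infected erythrocytes (2% hematocrit, 0.05% parasitemia final) incubate 96 hours, 37 C, 5% CO2. Detection reagent added; reduced luminescence from the parasites' luciferase reporter flags inhibition.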
# CHX counter: counter-screen for Shiga toxin inhibitors: cycloheximide protein synthesis inhibition; cell reporter, cycloheximide protein synthesis inhibition counterscreen; max response, %; hit rate 12% among 300,000; AID 2314; in the data active = max response mostly above about 13%, no sharp cut-off; inactive = mostly below about 14%; note: read at 38.3 µM for the half of the compounds with a filed dose
# Shiga inhibitor: inhibitors of Shiga toxin in Vero cells. inhibition, % at 38.7 µM. hit rate 9.2% among 290,000. Vero cells, Shiga toxin protein synthesis inhibition reporter; in the data active = inhibition mostly above about 28%, no sharp cut-off; inactive = mostly below about 43%
# Pf growth 48h: P. falciparum growth inhibition at 48 hours (one generation); P. falciparum luciferase growth in erythrocytes, 48 h; AID 504832; hit rate 5.9% among 310,000; Potency, µM (doses to about 28.7 µM), actives largely listed as inhibitors
#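 First compound was added to culture medium, then infected red cells at 0.1% parasitemia and 2% hematocrit (final). After incubation at 37 C under 5% CO2, luciferase detection reagent was dispensed and light output recorded.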
# LmPK inh: blocks Leishmania mexicana pyruvate kinase activity. Q27686. purified LmPK, Kinase-Glo ATP luminescence, 1 h. Potency, µM (doses to about 57.5 µM), most hits filed as inhibitors. hit rate 0.37% among 290,000. AID 1721
# Target sequence (Q27686 whole entry, looked up): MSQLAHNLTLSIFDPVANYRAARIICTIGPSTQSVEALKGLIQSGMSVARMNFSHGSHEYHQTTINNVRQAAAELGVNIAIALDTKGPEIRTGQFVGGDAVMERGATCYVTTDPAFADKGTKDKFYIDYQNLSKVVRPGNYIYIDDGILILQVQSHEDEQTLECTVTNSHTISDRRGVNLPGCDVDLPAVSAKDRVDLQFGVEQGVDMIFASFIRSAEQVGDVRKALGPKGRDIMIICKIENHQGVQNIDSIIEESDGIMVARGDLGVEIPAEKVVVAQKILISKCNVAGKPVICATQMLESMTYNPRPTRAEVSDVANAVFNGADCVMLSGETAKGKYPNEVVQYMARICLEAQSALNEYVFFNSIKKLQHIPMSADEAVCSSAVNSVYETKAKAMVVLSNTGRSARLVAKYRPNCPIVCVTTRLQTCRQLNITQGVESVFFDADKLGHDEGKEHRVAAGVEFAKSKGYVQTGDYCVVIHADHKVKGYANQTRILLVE
#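 qHTS format; LmPK 0.1 nM; substrates PEP 0.5 mM and ADP 0.1 mM. One-hour room-temperature incubation, then coupled luciferase luminescence; 0.5 nM enzyme wells mark activation.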
# Numbers stand for hits; i = inactive; ? = inconclusive; nt = no result shown; [ ] = dose if it differs, or a comment. Unless noted, calls come from the whole dose curve; as a rule, active = well fitted inhibition curve with a large enough effect; inconclusive = small, poorly fitted or top-dose-only effect, or another doubt; inactive = no such curve, though single readings can be large or run the other way.
SMILES,Pf growth 96h,CHX counter,Shiga inhibitor,Pf growth 48h,LmPK inh
CNC(=O)C(=O)Nc1cc2c3c(c1)C(C)C(=O)N3CCC2 (centres undefined),i,i,i,i,i
N/C(=N\c1nc2ccccc2o1)NC(=O)c1ccc(F)cc1,i,31.9,72.2,i,i
COc1cc2nc(SCc3c(C)noc3C)n(CCC3=CCCCC3)c(=O)c2cc1OC,1.65µM,i,i,?,i
Cc1ccc(N2CCN(c3ccc(C)cc3)C(CC(=O)O)C2=O)cc1 (centres undefined),?,9.2,i,11.7µM,i
CC(=O)Nc1ccc(SC[C@H](Cc2ccccc2)N2CCN(CCc3ccccc3)CCC2=O)cc1,2.94µM,i,i,8.28µM,i
Cc1cccc(OCc2nc(-c3ccc(Br)o3)no2)c1,i,i,92,i,i
N#C/C(=C\c1c(N2CCC(C(N)=O)CC2)nc2ccccn2c1=O)S(=O)(=O)c1ccc(Cl)cc1,i,i,i,i,i
N/C(Cc1ccc([N+](=O)[O-])cc1)=N\OC(=O)c1ccccc1F,i,18,38,i,i
Nc1nonc1-n1nnc(C(=O)N/N=C/c2ccc(F)cc2)c1-c1ccc2c(c1)OCO2,0.0657µM,i,i,0.117µM,i
Brc1ccc(OCCCOc2cccc3cccnc23)cc1,i,i,nt,i,i
COc1ccc2oc(C(=O)NCc3ccccc3CN3CCCC3)c(C)c2c1,?,nt,nt,12µM,nt
CC(Cc1n[nH]c(=S)n1N)c1ccccc1 (centres undefined),i,i,i,i,i
CCOC(=O)c1cc2c(=O)n3ccccc3nc2n(CC(C)C)c1=NC(=O)c1ccco1,nt,i,i,10µM,i
CC(=O)c1ccc(N2CCN(C(=O)c3noc4c3CSc3ccccc3-4)CC2)cc1,i,16.8,i,i,i
C=CC(=O)NC(NC(=O)C=C)c1ccccc1F,9.3µM,i,i,?,i
CCNS(=O)(=O)c1ccc2c(c1)NCC2,i,i,i,i,i
CCCc1cc(=O)[nH]c(SCC(=O)NC2(C#N)CCCCC2)n1,i,nt,nt,i,nt
CCCSc1nc2c(c(=O)n(C)c(=O)n2C)n1C,?,i,i,i,i
Cc1ccc(-c2cc(C(F)(F)F)n3nc(C(=O)NCCCn4ccnc4)cc3n2)cc1C,?,i,i,?,i
N#Cc1ccc(-c2csc(NC3=NCCCCC3)n2)cc1,i,20,73,i,i
CC(N=C1NS(=O)(=O)c2ccccc21)C(=O)N1CCc2ccccc2C1 (centres undefined),i,19,46,i,i
COc1ccc(Nc2oc(-c3cccs3)nc2C#N)cc1,?,62,146,i,i
Nc1ncnc2c1ncn2CCOc1ccccc1,i,i,i,i,i
O=C(NCCCN1CCCC1=O)Nc1ccccc1F,i,19,37,i,i
CCOC(=O)c1sc2nc(N3CCOCC3)c3c(c2c1N)CC(C(C)C)OC3 (centres undefined),?,i,i,i,i
SMILES,Pf growth 96h,CHX counter,Shiga inhibitor,Pf growth 48h,LmPK inh
CCCCCc1ccc(C2=NNC(=O)CC2)cc1,?,14.3,nt,i,i
CN1CCN(C(=O)COCc2cc(-c3ccc4c(c3)OCO4)on2)CC1,i,18,23,i,i
Cc1[nH]c2ccccc2c1C(=O)/C=C/c1ccccc1,?,37.1,56.5,i,i
CCCn1cc(SCC(=O)NCc2ccco2)c2ccccc21,6.6µM,i,i,2.1µM,i
CC(C)COC(=O)N1C(COCc2ccccc2)CCC=CS1(=O)=O (centres undefined),nt,i,i,nt,nt
CCCC[C@H]1CCCO[C@@](C(=O)NCc2ccc(C)o2)(C(F)(F)F)C1,nt,i,i,nt,nt
Cc1ccccc1Nc1nnc(SCC(=O)c2ccc(O)cc2O)s1,?,i,i,?,i
Cc1ccc(C)c2sc(NC(=O)C3CC3)nc12,i,i,i,i,i
CCc1ccc(OC(=O)c2cccnc2)cc1,?,i,i,i,i
Cc1cccn2c(CN(C)CCC3CCCCO3)c(C(=O)N3CCCCC3)nc12 (centres undefined),13µM,i,i,i,i
CCOC(=O)CN1CC23C=CC(O2)C(C(=O)NC2CCCCCC2)C3C1=O (centres undefined),?,i,i,nt,i
O=C(NCc1ccco1)c1noc2c1CCCCC2,?,33,40,i,i
O=C(Nc1ccc2ccccc2c1)c1cccc(F)c1,i,51.9,89.5,i,i
Oc1ccc(Br)cc1C=Nc1ccc(Cl)cc1,?,i,i,i,i[11.5 µM]

# From PubChem
